Screens from PubChem.
The sample as a whole holds a higher share of hits than the screen did.
BLM inh: Bloom syndrome helicase (human) inhibition; P54132; recombinant BLM DNA unwinding, fluorescence dequenching; Potency, µM (titrated, usually from 56.1 µM), inactives show at the top dose activity change, negative = inhibition, most hits filed as inhibitors; hit rate 0.2% among 350,000; AID 2528;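 note: plate controls were vehicle for no effect and no enzyme for full effect; nearly all actives have a fitted effect of over 35% in size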
L3MBTL1 inh: L3MBTL1 (human) inhibition. Q9Y468. AlphaScreen L3MBTL1–H3K9me1 peptide binding. Potency, µM (titrated, usually from 57.1 µM), inactives show top-dose activity, negative = inhibition, most hits filed as inhibitors. hit rate 0.66% among 230,000. AID 485360; note: nearly all actives have a fitted effect of over 60% in size
Target sequence (Q9Y468 whole entry, looked up): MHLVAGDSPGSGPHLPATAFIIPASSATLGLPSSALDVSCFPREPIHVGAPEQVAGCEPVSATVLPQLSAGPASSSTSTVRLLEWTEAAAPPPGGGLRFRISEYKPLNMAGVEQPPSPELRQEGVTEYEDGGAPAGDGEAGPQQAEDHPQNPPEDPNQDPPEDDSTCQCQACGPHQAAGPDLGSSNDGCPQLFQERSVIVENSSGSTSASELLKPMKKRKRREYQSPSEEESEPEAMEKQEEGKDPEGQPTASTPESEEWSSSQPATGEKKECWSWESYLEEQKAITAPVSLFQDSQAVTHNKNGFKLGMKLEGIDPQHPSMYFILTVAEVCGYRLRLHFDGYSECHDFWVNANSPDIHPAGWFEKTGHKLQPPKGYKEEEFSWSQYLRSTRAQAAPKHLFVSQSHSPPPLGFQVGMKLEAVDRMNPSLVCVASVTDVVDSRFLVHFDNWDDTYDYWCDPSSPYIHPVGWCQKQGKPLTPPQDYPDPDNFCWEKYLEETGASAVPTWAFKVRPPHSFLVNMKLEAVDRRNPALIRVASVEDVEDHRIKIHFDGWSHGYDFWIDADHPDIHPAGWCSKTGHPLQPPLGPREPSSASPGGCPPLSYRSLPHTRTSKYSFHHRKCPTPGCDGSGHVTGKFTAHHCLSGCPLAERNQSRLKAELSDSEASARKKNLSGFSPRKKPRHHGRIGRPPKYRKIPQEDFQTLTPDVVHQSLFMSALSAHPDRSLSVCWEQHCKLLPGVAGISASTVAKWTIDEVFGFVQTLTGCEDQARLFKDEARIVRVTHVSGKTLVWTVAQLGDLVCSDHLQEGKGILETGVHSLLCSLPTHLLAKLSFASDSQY
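Read-out is AlphaScreen signal from streptavidin donor and nickel chelate acceptor beads (10 ug/mL final each) bridging L3MBTL1 (50 nM) and biotinylated K9-monomethylated H3(1-15) peptide (75 nM), after 30 min compound exposure at room temperature.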
KAT2A inh: inhibitors of human GCN5L2 histone acetyltransferase | Q92830 | GCN5L2 HAT assay, ThioGlo1 CoA-SH fluorescence | Potency, µM (top dose mostly 58.9 µM), for inactives: top-dose activity change, negative = inhibition, hits mostly inhibitors | hit rate 0.21% among 390,000 | AID 504327
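GCN5L2 (20nM final) in 50mM HEPES, 0.1mM EDTA pH 7.5, 0.01% Tween-20 was preincubated 15 min at room temperature with compound, then given ThioGlo1 (50uM), H3(1-25) peptide (75uM) and acetyl-CoA (70uM); CoA-thiol fluorescence (Ex340/Em540) was read at 0 and 20 min.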
JMJD2E inh: JMJD2E (human) inhibition. JMJD2E catalytic domain, FDH-coupled NADH fluorescence (FDH is formaldehyde dehydrogenase). Potency, µM (series often up to 57.1 µM), inactives show at the highest dose activity change, negative = inhibition, most hits filed as inhibitors. B2RXH2. hit rate 1.6% among 230,000; active = well fitted inhibition curve with a large enough effect, not every such curve was filed as active; inconclusive = small, poorly fitted or top-dose-only effect, or another doubt; inactive = no such curve, though single readings can be large or run the other way;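 note: 0% = wells with enzyme and -100% = buffer wells without enzyme; nearly all actives have a fitted effect of over 50% in size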
APE1 inh: APE1 (human) endonuclease inhibition. Potency, µM (highest dose often 65.8 µM), for the others: at the top dose activity change, negative = inhibition, actives largely listed as inhibitors. recombinant APE1, TAMRA/BHQ-2 abasic DNA cleavage fluorescence. hit rate 0.35% among 350,000. AID 2517;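 note: plate controls were vehicle for no effect and reference inhibitor for full effect; nearly all actives have a fitted effect of over 55% in size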
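APE1 at 0.75 nM final was preincubated with compound 15 min at room temperature, then 50 nM double-stranded THF abasic-site substrate (5'-TAMRA/3'-BHQ-2) was added. Fluorescence (ex 525/em 598 nm) was read kinetically; third-minus-first read gave activity.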
RECQ1 inh: inhibitors of human RECQ1 DNA helicase. P46063. RECQ1 DNA unwinding, red fluorescence kinetic read. Potency, µM (doses to about 57.3 µM), for inactives: top-dose activity, negative = inhibition, usual class: inhibitors. hit rate 0.54% among 240,000;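 note: plate controls were vehicle for no effect and no enzyme for full effect; nearly all actives have a fitted effect of over 30% in size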
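RECQ1T1 50 nM; forked duplex (20 bp + 30-nt ss tails) 200 nM, ATP 2 mM final; pH 8.0, 2 mM MgCl2, 2.5 ug/ml poly(dI-dC); 15 min compound preincubation; discontinuous kinetic read over 2 h at RT.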
Active calls of the source: *; i = inactive; ? = inconclusive; . = no result given; ! = not confirmed by another sample; [ ] = another dose, or the depositor's remark. Unless noted, calls come from the whole dose curve; as a rule, active = well fitted curve in the direction sought with a large enough effect; inconclusive = small, poorly fitted or top-dose-only effect, or another doubt; inactive = no such curve, though single readings can be large; an effect the other way counts as inactive or inconclusive. Unless noted, % is set by controls: 0 for no effect and ±100 for the full control effect; potency is the fitted concentration of half-maximal effect.

SMILES | BLM inh | L3MBTL1 inh | KAT2A inh | JMJD2E inh | APE1 inh | RECQ1 inh
O=[N+]([O-])c1cc(/C=N/n2c(-c3ccncc3)n[nH]c2=S)ccc1Cl | -28.4% | -28.2% | -12.5% | ? | -15.5% | 4.47µM*
O=C(O)CC/C(=C\c1ccccc1[N+](=O)[O-])c1nc2ccccc2s1 | 1.0% | -7.4% | -5.9% | 4.6% | 2.5% | -5.7%
COc1cc([N+](=O)[O-])cc(/C=N/NC(=O)CSc2nnc(-c3ccccc3)n2C)c1O | -1.9% | . | ? | 20µM* | -3.3% | -2.9%
CC(NC1CCCCC1)C(=O)NN=C(c1ccccc1)c1ccccc1 (centres undefined) | -3.2% | -5.6% | -3.1% | 17.2% | -3.9% | 28.2µM*
Cc1c2cnn(CC(=O)NCC(C)c3ccccc3)c(=O)c2c(C)n1Cc1cccc(Cl)c1 (centres undefined) | -1.1% | . | -4.5% | . | . | .
CC(=O)C1=C(S(=O)(=O)c2ccc(C)cc2)CS(=O)(=O)C1 | -1.6% | 3.9% | 2.1% | 14.1µM* | 1.9% | i
COc1cc(C(=O)NNC(=O)CNC(=O)C2CCCCC2)ccc1OC(C)C | . | 2.5% | -1.4% | . | 3.0% | .
COc1cccc(/C=N/NC(=O)CNC(=O)c2ccco2)c1O | -3.7% | 4.4% | -11.0% | 14.1µM* | 1.2% | -4.5%
Cc1ccc(CSc2nnc(SCC(=O)N/N=C/C=C/c3ccco3)s2)cc1 | ? | ? | -18.5% | -16.7% | 35.5µM* | -25.6%
CCC(=O)N1c2ccc(S(=O)(=O)N3CCC(C)CC3)cc2CC1C (centres undefined) | 0.3% | . | -2.0% | . | . | .
CCNc1ncc2nc(-c3cccs3)c(=O)n(CCC#N)c2n1 | -11.9% | . | 7.08µM* | . | -4.6% | -10.4%
COc1ccc(C(=O)Nc2ccnn2C2CCN(Cc3ccc4nonc4c3)CC2)cc1 | -7.6% | . | -0.7% | . | 5.32µM* | .
O=C1C[C@@H](c2ccc(O)cc2)Oc2cc(O[C@@H]3O[C@H](CO)[C@@H](O)[C@H](O)[C@H]3O)cc(O)c21 | 4.1% | . | 0.0% | . | 8.3% | -14.8%
O=C(NNC(=O)C1[C@H]2CCCC[C@@H]12)Nc1cccc2ccccc12 (some centres undefined) | 1.5% | -5.3% | 25.1µM* | ? | -0.5% | i
Cc1cc(C)c2c(=O)n(CC(=O)N3CCC(N4CCCCC4)CC3)sc2n1 | -3.7% | . | 31.6µM* | ? | 23.4% | 1.3%
CC/C=C\C/C=C\C/C=C\CCCCCCCC(=O)O | ? | ? | 10µM*! | ? | -35.2% | 1.78µM*!
C[n+]1cccc2cccc([O-])c21 | 25.1µM* | 28.2µM* | ? | 15.8µM* | -0.5% | ?
CC(=O)NCC(=O)OCC(=O)c1ccc(C)c(C)c1 | -0.2% | . | -9.1% | 10.1% | -2.5% | i
CC(C)C1Oc2ccccc2N(CC(=O)NCCCN2C(C)CCCC2C)C1=O (centres undefined) | -1.3% | 9.4% | -2.6% | 1.2% | 2.1% | -2.9%
Cc1ccc(S(=O)(=O)n2c3ccccc3c3nnc(C(=O)c4ccccc4)nc32)cc1 | -8.2%[12.4 µM] | . | . | . | -3.0%[12.4 µM] | 0.1%[11.5 µM]
COc1ccc(-n2c(=O)c(-c3ccc(F)cc3)nc3cnc(N4CCOCC4)nc32)cc1 | -4.6% | . | -16.3% | . | 0.9% | i
Nc1ccc(C(=O)O)c(O)c1 | -12.4% | 5.1% | -5.5% | 7.08µM*! | 1.4% | 9.4%
Cc1noc(C)c1COc1ccc(C(=O)OC(C)C(=O)Nc2ccc(N3CCOCC3)cc2)cc1 (centres undefined) | -0.7% | . | -16.6% | -0.2% | 1.7% | i
C=CCOc1ccc(C2=NOC(C(=O)Nc3ccc4c(c3)OCCO4)C2)cc1 (centres undefined) | -10.6% | . | -26.3% | . | -13.2% | .
Cc1cccc(N/N=C/c2ccc(O)c(O)c2O)c1 | -1.7% | ? | -9.4% | 3.16µM* | ? | -7.6%
SMILES | BLM inh | L3MBTL1 inh | KAT2A inh | JMJD2E inh | APE1 inh | RECQ1 inh
S=c1[nH]nc(-c2ccccc2)n1/N=C/C=C/c1ccco1 | -12.3% | ? | -25.8% | -6.7% | 0.1% | -11.7%
Cc1nc2ccccc2c(=O)n1/N=C/c1ccc2ccccc2c1O | -0.9% | 31.6µM* | 7.7% | ? | -0.5% | -0.4%
Cc1ccc(S(=O)(=O)N2CCC(C(=O)NCCCN3CCCC3=O)CC2)cc1 | . | 29.2% | 1.1% | . | -2.7% | .
N#CCCn1c(=O)c(-c2ccc(Cl)cc2)nc2cnc(OCc3ccccc3)nc21 | 0.3% | . | -11.8% | . | -1.3% | -2.4%
CC(C)(C)n1ncc2c(=O)n(Cc3cccc(C#N)c3)cnc21 | . | . | . | . | -6.2% | .
C/C(=N/Nc1ccc(C(=O)O)cc1)c1ccc(O)c(O)c1O | -0.6% | 14.1µM* | 0.9% | 8.91µM* | ? | -0.4%
CSc1ccc(C2C(C#N)=C(N)N(c3ccccc3)C3=C2C(=O)CCC3)cc1 (centres undefined) | -15.1% | . | -2.0% | ? | -1.9% | -11.9%
CC(C)c1ccc(C(=O)CSc2ncn[nH]2)cc1 | -1.5% | -5.6% | ? | 25.1µM* | -3.8% | i
CN(C)c1ncnc2c1NC1=C(S2)C(=NCCCC(=O)O)CC(C)(C)C1 | -1.3% | 2.7% | -8.0% | ? | -3.6% | ?
C/C(=N\OCC(=O)N/N=C/c1ccccc1O)c1cccs1 | -3.8% | . | -1.7% | 22.4µM* | -0.7% | -11.7%
O=C(CSc1n[nH]c(=O)[nH]c1=O)N/N=C/c1ccccc1O | 2.2% | 2.0% | -0.5% | 14.1µM* | 6.8% | -2.6%
Cc1[nH]c(=O)[nH]c1C(=O)CCCCC(=O)OCC(=O)Nc1ccccn1 | 1.5% | 0.708µM* | -4.2% | 2.0% | -0.2% | 0.4%
CC(=C\c1ccco1)/C=C1/SC(=S)N(CC(=O)O)C1=O | 40.1% | 39.8µM* | -9.8% | -1.8% | -7.9% | -0.8%
Cc1ccc(NC(=O)/C=C\C(=O)N(c2ccc(C(C)C)cc2)C(C(=O)NCc2ccco2)c2ccc(Cl)cc2)cc1 (centres undefined) | -13.6% | . | -18.6% | . | . | .
O=c1c(-c2ccccc2)nc2cnc(N3CCNCC3)nc2n1Cc1ccc(F)cc1 | -7.9% | . | 17.8µM* | . | 2.2% | -1.1%
C[C@H](O)C(N)C(=O)O (some centres undefined) | -1.8% | . | 41.3% | . | 12.4% | -2.7%
Cc1cc(C2=NNC(=Nc3ccc(S(=O)(=O)N4CCOCC4)cc3)SC2)c(C)n1C | -2.2% | -6.9% | -13.4% | 8.91µM* | 4.9% | -0.5%
COC(=O)NC(c1cccc(F)c1)[C@@]1(C(=O)OC)CCCC1=O (some centres undefined) | -0.5%[12.4 µM] | . | . | . | ? | 2.2%[11.5 µM]
O=C(O)CC1S/C(=N\N=C/c2ccccc2)N(c2ccc(O)cc2)C1=O (centres undefined) | -3.7% | 4.9% | -9.3% | -5.0% | -2.3% | -2.6%
O=C(CSc1nnc(-c2cccc(Br)c2)o1)N1CCNC1=O | . | -4.2% | -3.5% | . | 50.6% | .
Nc1ccn(C2OC(CO)C(O)C2O)c(=O)n1 (centres undefined) | 3.8% | . | . | 8.8% | 2.2% | 12.9%
CC1(C)CC2CC(C)(CN2C(=O)COC(=O)c2ccc(O)cc2O)C1 (centres undefined) | . | -12.0% | 0.7% | . | 10.6µM* | .
